Common to all, as to assay: NCI-60 one-dose screen, 48 h (100 = growth as untreated, 0 = no growth, -100 = all killed)
For one test, the system named is 786-0 renal. Particulars: 10 µM unless noted.
The test system of the next test is DU-145 prostate. The note with it: 10 µM unless noted.
The subject of the next test is MDA-MB-231 breast. The note with it: 10 µM unless noted.
The next test has as its system SF-268 CNS. Particulars: 10 µM unless noted.
Another test concerns SF-539 CNS. Particulars: 10 µM unless noted.
Another test deals with M14 melanoma. The note with it: 10 µM unless noted.
Another test deals with HCT-15 colon. Particulars: 10 µM.
The test system of another test is SNB-19 CNS. The note with it: 10 µM unless noted.
The test system of another test is UACC-62 melanoma. The note with it: 10 µM unless noted.
In another test the test system is SN12C renal. The note with it: 10 µM unless noted.
In a further test the test system is ACHN renal. The note with it: 10 µM unless noted.
In a further test the test system is MOLT-4 leukemia. The note with it: 10 µM.
Another test deals with OVCAR-8 ovarian. The note with it: 10 µM unless noted.
A further test concerns SK-OV-3 ovarian. The note with it: 10 µM unless noted.
The subject of a further test is NCI/ADR-RES ovarian. The note with it: 10 µM unless noted.
The next test concerns T-47D breast. The note with it: 10 µM unless noted.
A further test concerns MDA-MB-435 melanoma. The note with it: 10 µM unless noted.
The next test relates to SW-620 colon. Particulars: 10 µM unless noted.
Another test relates to HCT-116 colon. Particulars: 10 µM unless noted.
In the next test the test system is KM12 colon. The note with it: 10 µM unless noted.

The panel holds about 83,000 compounds, 20% with a hit somewhere; the sample as a whole holds those more often.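 Step 1: grow cells in 96-well plates. Step 2: add test compound at a single concentration. Step 3: incubate 48 h. Step 4: record percent growth.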 Values without a mark were called inactive. Activity calls are given as the source filed them. The calls were made as follows: active = growth percent below 10; inactive = the rest.

Data on eight molecules can be found in PubChem BioAssay (NCI).

In the case of `C=CC(O)CN1CC1CC` (centres undefined), the growth in the test with 786-0 renal was 107%; in the test with DU-145 prostate, 108%; with MDA-MB-231 breast, 113%; in the test on SF-268 CNS, 106%; in the test on SF-539 CNS it was 98%; in the test on M14 melanoma it was 96.5%. Besides, the growth with HCT-15 colon is 102%; in the test on SNB-19 CNS, 97.8%; in the test on UACC-62 melanoma, 92.6%; in the test on SN12C renal, 99%; in the test with ACHN renal it was 102%; in the test with MOLT-4 leukemia, 96.2%. In addition, the growth with OVCAR-8 ovarian is 89.1%; in the test on SK-OV-3 ovarian, 107%; in the test with NCI/ADR-RES ovarian, 97.4%; in the test with T-47D breast it was 101%; in the test with MDA-MB-435 melanoma, 99.1%; in the test with SW-620 colon it was 92%. For the same molecule, the growth with HCT-116 colon is 104%; with KM12 colon it was 106%.
In the case of `CC1CC=CCC12C(=O)NC(=S)NC2=O` (centres undefined), the growth was 107% with 786-0 renal; 122% with DU-145 prostate; 117% with MDA-MB-231 breast; 115% in the test with SF-268 CNS; 98.8% in the test on SF-539 CNS; 114% with M14 melanoma. Further, the growth in the test with HCT-15 colon is 103%; in the test on SNB-19 CNS, 109%; in the test with UACC-62 melanoma, 105%; in the test on SN12C renal it was 99.8%; in the test with ACHN renal, 106%; in the test with MOLT-4 leukemia, 109%. Further, the growth in the test with OVCAR-8 ovarian is 104%; in the test with SK-OV-3 ovarian, 104%; in the test with NCI/ADR-RES ovarian, 113%; with T-47D breast it was 98.2%; in the test with MDA-MB-435 melanoma it was 106%; in the test with SW-620 colon it was 104%. Besides, the growth was 108% in the test with HCT-116 colon and 116% in the test with KM12 colon.
Take `CCC(/C=C(C)/C=C/C(=O)c1c(O)c(-c2ccc(O)cc2)c[nH]c1=O)CO` (centres undefined): the growth with 786-0 renal is 87.6%; in the test on DU-145 prostate, 9.29% (active); in the test on MDA-MB-231 breast, 111%; in the test with SF-268 CNS it was 45.1%; in the test with SF-539 CNS, 77.4%; with M14 melanoma it was 104%. Besides, the growth was 91.6% in the test with HCT-15 colon; 90.6% in the test on SNB-19 CNS; 99.8% in the test with UACC-62 melanoma; 91.7% with SN12C renal; 104% in the test on ACHN renal; 31.5% with MOLT-4 leukemia. The growth in the test on OVCAR-8 ovarian is 92.4%; in the test with NCI/ADR-RES ovarian, 96.2%; with T-47D breast it was 92.6%; with MDA-MB-435 melanoma it was 80.9%; in the test on SW-620 colon, 100%; in the test on HCT-116 colon, 80.1%. Besides, the growth with KM12 colon is 47%.
For `CCC1CN1P(=O)(OCCOC)N1CC1CC` (centres undefined), the growth in the test on 786-0 renal is 103%; with DU-145 prostate it was 110%; with MDA-MB-231 breast, 107%; in the test on SF-268 CNS, 109%; in the test with SF-539 CNS, 97.1%; in the test with M14 melanoma, 109%. Further, the growth in the test with HCT-15 colon was 99.4%; in the test on SNB-19 CNS, 104%; with UACC-62 melanoma, 103%; with SN12C renal it was 101%; in the test with ACHN renal it was 103%; in the test on MOLT-4 leukemia, 108%. The growth in the test on OVCAR-8 ovarian is 105%; in the test with SK-OV-3 ovarian, 118%; with NCI/ADR-RES ovarian, 115%; in the test on T-47D breast, 104%; in the test with MDA-MB-435 melanoma it was 98.9%; in the test with SW-620 colon, 106%. In addition, the growth in the test with HCT-116 colon is 104%; in the test with KM12 colon, 114%.
In the case of `Cc1cc(N(CCCl)CCCl)ccc1C=Nc1ccc2ccccc2c1`, the growth is 75.5% in the test with 786-0 renal; 71.5% in the test with DU-145 prostate; 92% in the test with MDA-MB-231 breast; 72.3% with SF-268 CNS; 69% in the test on SF-539 CNS; 88% in the test on M14 melanoma. Moreover, the growth with HCT-15 colon is 79.7%; with SNB-19 CNS it was 84.7%; in the test with UACC-62 melanoma, 28.4%; with SN12C renal it was 49.7%; in the test with ACHN renal, 57%; in the test on MOLT-4 leukemia, 43.7%. The growth with OVCAR-8 ovarian was 72.7%; with SK-OV-3 ovarian, 80.9%; with NCI/ADR-RES ovarian it was 71.2%; in the test on T-47D breast, 5.25% (active); in the test with MDA-MB-435 melanoma it was 90.6%; in the test with SW-620 colon it was 84.9%. Besides, the results for the growth in the test on HCT-116 colon and in the test with KM12 colon were 79.9% and 87.6%, respectively.
As to `CC(C)(C)NCC(O)c1ccccc1Cl` (centres undefined), the growth is 20.9% in the test with 786-0 renal; -27.8% (active) in the test with DU-145 prostate; 12.8% in the test with MDA-MB-231 breast; 26.6% with SF-268 CNS; 7.78% (active) in the test on SF-539 CNS; -12.8% (active) in the test on M14 melanoma. In addition, the growth in the test with HCT-15 colon was 58.9%; with SNB-19 CNS it was 27.8%; with UACC-62 melanoma it was 24%; in the test with SN12C renal, 24.1%; in the test on ACHN renal, 53.7%; in the test on MOLT-4 leukemia, 31.6%. For the same molecule, the growth in the test on OVCAR-8 ovarian is 9.87% (active); in the test with SK-OV-3 ovarian it was 9.23% (active); with NCI/ADR-RES ovarian, 85.6%; in the test on T-47D breast it was 51.5%; with MDA-MB-435 melanoma, -52.5% (active); in the test with SW-620 colon, 22%. Moreover, the figures for the growth with HCT-116 colon and in the test on KM12 colon were 7.48% (active) and 3.52% (active), respectively.
In the case of `CC1(C)N=C(N)N=C(N)N1c1ccc(OCCCCNC(=O)Nc2cccc(S(=O)(=O)F)c2)c(Cl)c1`, the growth was 35.8% with 786-0 renal; 37.1% with DU-145 prostate; 59.6% in the test on MDA-MB-231 breast; 44.4% in the test on SF-268 CNS; 40.1% with SF-539 CNS; 40.4% in the test on M14 melanoma. Further, the growth in the test with HCT-15 colon is 90.3%; in the test with SNB-19 CNS, 45.7%; in the test with UACC-62 melanoma, 22.8%; with SN12C renal it was 7.54% (active); in the test with ACHN renal it was 94.9%; in the test with MOLT-4 leukemia it was 37.6%. Besides, the growth is 29.2% in the test with OVCAR-8 ovarian; 77.9% in the test with SK-OV-3 ovarian; 110% with NCI/ADR-RES ovarian; 115% in the test on T-47D breast; 20.1% in the test on MDA-MB-435 melanoma; 27.1% with SW-620 colon. Moreover, the growth with HCT-116 colon was 16.4%; in the test on KM12 colon, 41.7%.
Take `FC(F)=C(F)c1ccccc1`: the growth was 101% in the test with 786-0 renal; 108% in the test with DU-145 prostate; 115% with MDA-MB-231 breast; 111% in the test on SF-268 CNS; 103% in the test on SF-539 CNS; 96.7% in the test with M14 melanoma. The growth with HCT-15 colon is 107%; with SNB-19 CNS, 103%; in the test with UACC-62 melanoma it was 107%; in the test on SN12C renal, 112%; in the test with ACHN renal, 110%; in the test on MOLT-4 leukemia it was 92.6%. Besides, the growth in the test with OVCAR-8 ovarian is 104%; in the test with SK-OV-3 ovarian, 97.5%; in the test on NCI/ADR-RES ovarian it was 106%; in the test on T-47D breast it was 80.5%; with MDA-MB-435 melanoma it was 104%; with SW-620 colon, 109%. The growth with HCT-116 colon is 103%; with KM12 colon, 102%.
